Measured values from PubChem BioAssay AID651718 (The Scripps Research Institute Molecular Screening Center, 2012).
Screen size: about 360,000 compounds; about 2,700 (0.75%) were called active. No stated cut-off is given here; in the data, active means inhibition above about 4.5%; inactive means the rest. The list comes from a sample in which actives are over-represented; it also holds similar structures and randomly drawn compounds.

system: Methionine sulfoxide reductase A (Bos taurus); assay: bovine MsrA enzyme inhibitors, primary screen, biochemical, absorbance, HTS (AID 651718); details: purified bovine MsrA, absorbance read-out; at 15.5 µM; active compounds read high;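 further: 0% = vehicle wells with enzyme and 100% = reference inhibitor wells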

inhibition, active:
COc1cccc(/C(C)=N/Nc2ncc(Cl)cc2Cl)c1 5.21%
CCOc1ccc(/C=C(/C#N)c2nnc(N3CCOCC3)n2-c2ccccc2)cc1OC 6.28%
Cc1ccc(S(=O)(=O)N(C)c2ccc(OCC(=O)OCc3ccc(C#N)cc3)cc2)cc1 7.12%
COc1ccc(/C=N/Nc2cc(N3CCOCC3)nc(C)n2)c(OC)c1 5.8%
Nc1nnnn1CC(=O)N/N=C/c1ccc(-c2cccc(Cl)c2)o1 5.41%
COc1ccc(/C=N\NC(=O)c2sc(N)nc2C)cc1OC 7.88%
O=C(O)c1ccc(N/N=C/c2cn(-c3ccccc3)nc2-c2cccs2)cc1 8.7%
COc1ccc(-c2ccc(Nc3ccc(S(=O)(=O)N4CCCC4)cc3)nn2)cc1OC 5.88%
CN(c1ccccc1)S(=O)(=O)c1ccc2[nH]c(=O)[nH]c2c1 14.1%
Cc1cc(C(=O)N/N=C/c2ccc(N3CCOCC3)cc2)c(C)o1 5.02%
COc1ccc(CC(=O)c2ccc(O)cc2O)cc1OC 5.45%
Cc1cc(C)nc(S/C=C/C(=O)c2ccccc2)n1 5.17%
NCCCCCC(=O)N/N=C/c1ccc2nccnc2c1 4.64%
COC(=O)CN1C(=O)C(O)=C(C(C)=O)C1c1ccc([N+](=O)[O-])cc1 (centres undefined) 4.6%
CC(=O)c1ccc(N2CCN(C(=O)c3ccc4nc[nH]c4c3)CC2)cc1 4.75%
CCn1cc(/C=C(\NC(=O)c2ccc(C)cc2)C(=O)NCCN2CCOCC2)c2ccccc21 4.67%
CC(N=Cc1nc(-c2ccccc2)oc1O)c1ccccc1 (centres undefined) 5.77%

inhibition, inactive:
COc1ccc(/C=C2\SC(=N)N(c3ccc(F)cc3)C2=O)cc1 -0.72%
N#Cc1ccc(OCCCN2CCC(C(O)(c3ccccc3)c3ccccc3)CC2)c(F)c1 2.13%
Cn1c(=O)c2c(SCC(=O)N3CCOCC3)nc(C3CC3)nc2n(C)c1=O -0.05%
COc1ccc(-c2ccc3c(n2)CCCN3S(=O)(=O)c2ccc(C)cc2)cc1 1.35%
CC1(C)CC(=O)C/C(=N\NC(=O)c2cccs2)C1 0.04%
O=C(N/C(=C\c1ccc([N+](=O)[O-])cc1)C(=O)N1CCOCC1)c1cccc(Br)c1 2.94%
Cc1cc(C)nc(N2C(=O)CC(Cc3ccccc3)C2=O)n1 (centres undefined) -1.66%
C=CCNC(=S)NNC(=O)c1ccc(Br)o1 -0.22%
CC(C)CNc1cccc2c1S(=O)(=O)N[C@H](CC(C)C)CO2 2.13%
CCCCCCCCN1C(=O)[C@@H](CC(=O)N2CCN(C(=O)OCC)CC2)C[C@@]2(C(=O)OC)C1=C[C@H](C1CCCC1)O[C@@H]2C 0.48%
Cc1ccc2nc(-c3ccc(CN4CCC(n5cc(-c6ccccc6)[nH]c5=O)CC4)cc3)c(-c3ccccc3)nc2c1 1.47%
COc1cccc(CNC(=O)[C@H]2CCCN2C(=O)[C@H]2CCCN2C(=O)c2ccc(F)cc2)c1 -0.32%
Cc1cccc(CN2CCN(C3CN(Cc4cn(Cc5cc(C)cc(C)c5)nn4)S(=O)(=O)C3)CC2)c1 (centres undefined) -0.09%
Cc1nc2ccccc2n1CC(=O)N/N=C/c1cccs1 0.96%
CCOc1cc(/C=N/NC(=O)CN2CCCCC2)ccc1O 0.86%
CC(=O)C1=C(O)C(=O)N(c2ccc(Br)cc2)C1c1ccc([N+](=O)[O-])cc1 (centres undefined) 3.13%
COc1ccccc1C1=CC(=O)C[C@H](c2ccc(F)cc2)C1 1.16%
O=C(COC(=O)COc1cc(Cl)c(Cl)cc1Cl)NC1CC1 3.33%
CCOc1cc(-c2noc(CCC(=O)N3CCOCC3)n2)ccc1OC -1.14%
CC(=O)C1=C(C)NC(C)=C(C(C)=O)C1c1cn(-c2ccccc2)nc1-c1cccs1 1.65%
COC(=O)c1cc2c(c3c4cc(F)ccc4n(S(=O)(=O)c4ccccc4)c13)C(=O)N(Cc1ccccc1OC)C2 1.35%
C=CCN=C1NC(c2cccc(C(F)(F)F)c2)C(C(=O)OC)=C(C)N1C (centres undefined) -0.08%
COc1ccc(C2C(C(C)=O)=C(O)C(=O)N2CCc2c[nH]c3ccccc23)cc1 (centres undefined) 2.78%
Cc1c(-c2ccccc2)cn2c1-c1ccc(C)n1CC2 2.59%
Cc1ccc(-c2noc(CC(c3ccccc3)c3ccccc3)n2)cc1 0.66%
Oc1oc(-c2ccccc2Br)nc1/C=N/c1ccccn1 2.4%
O=C(CCNC(=O)c1ccccc1)NN=Cc1ccc(Br)o1 0.9%
COc1ccc(C(=O)NNC(=O)c2cnccn2)cc1[N+](=O)[O-] 3.54%
Cc1ccc(OCCCC(=O)Nc2ccc(S(=O)(=O)Nc3cc(C)nc(C)n3)cc2)cc1 0.56%
COC(=O)Cc1nnn2c1[C@H](C)[C@H](c1ccccc1Br)OCC2 0.32%
Cc1ccc(C(=O)Nc2c(C#N)c(C)c(C)n2Cc2ccccc2)cc1 -0.41%
CC1CC(=NNC(=O)C2COc3ccccc3O2)CC(C)(C)C1 (centres undefined) -0.12%
COc1cccc(NC(=O)N(C)C[C@@H]2OCc3cn(nn3)CCCC(=O)N([C@@H](C)CO)C[C@H]2C)c1 0.43%
CCN(CC)CCn1c(N)c(S(=O)(=O)c2ccccc2)c2nc3ccccc3nc21 0.85%
CCCCNc1cccc2c1S(=O)(=O)N[C@@H](C)CO2 0.33%
COc1ccccc1CNS(=O)(=O)c1cc2c3c(c1)CCC(=O)N3CCC2 0.88%
COC(=O)c1c(-c2ccc(OC)cc2)c2c(c3c4ccccc4n(S(=O)(=O)c4ccc(C)cc4)c13)C(=O)N(C)C2 1.59%
Cn1nc(C(=O)OCC(=O)N(Cc2ccccc2)C(C)(C)C)c2ccccc2c1=O -1.57%
Cc1cc2nc3c(=O)[nH]c(=O)nc-3n(C[C@H](O)[C@H](O)[C@H](O)CO)c2cc1C 2.57%
O=C(c1ccc(Cn2cc([N+](=O)[O-])cn2)o1)N1CCCC1 0.09%
COc1ccccc1-c1n[nH]nc1C1=CC(=O)CC(C)(C)C1 2.39%
COc1ccc(S(=O)(=O)Nc2ccc3c(c2)C(=O)N([C@H](C)CO)C[C@H](C)[C@@H](CN(C)C)OCCCC[C@H](C)O3)cc1 0.52%
Cc1cc(NCc2ccco2)n2c(nc3ccccc32)c1C#N -0.85%
COc1ccc(NC(=O)NNC(=O)COc2cc(C)c(Cl)c(C)c2)c(OC)c1 -0.36%
COCC1CCN(C(=O)C2CCC(=O)N(CC3CCCCC3)C2)CC1 (centres undefined) -0.21%
COC(=O)C1=C(C)N(Cc2ccc(C(F)(F)F)cc2)C(=NCc2ccccc2)NC1c1ccccc1C(F)(F)F (centres undefined) 2.37%
Cc1cc(Br)cn2c(Cc3ccccc3C(F)(F)F)c(-c3ccc(C#N)cc3)nc12 -0.24%
Cc1noc(C)c1COc1ccc2ccc(=O)oc2c1 1.22%
N#Cc1cccc(C(=O)NCC2CCN(C(=O)C(=O)c3cc4ccccc4o3)CC2)c1 1.67%
CC(=O)C1=C(C)N(Cc2ccccc2)C(=S)NC1c1cccc(Br)c1 (centres undefined) 0.33%
C/C(=N\NC(=O)COc1c(C)cccc1C)c1cccs1 -0.04%
O=S1(=O)c2c(cccc2N2CCCCC2)O[C@H](COCc2ccccc2)CN1C1CC1 -0.51%
COC(=O)N/N=C/c1ccc(-c2ccc(Cl)c(Cl)c2)o1 3.75%
COC(=O)C1=C(C)N(Cc2ccccc2C(F)(F)F)C(=NCc2ccc(C(F)(F)F)cc2)NC1c1ccc(F)cc1 (centres undefined) -2.62%
CC1CCCN(c2cccc3c2S(=O)(=O)N(Cc2ccc(F)cc2)[C@@H](C)[C@H](c2ccccc2)O3)C1 (some centres undefined) 0.93%
COc1ccc(S(=O)(=O)N2CCCCCC2)cc1NC(=O)Cc1ccc(OC)c(OC)c1 -0.53%
COc1ccccc1-c1cnn2c(N3CCOCC3)cc(C)nc12 1.96%
CCCCC1S/C(=N/N=C/c2cccs2)NC1=O (centres undefined) 0.75%
O=C1N=C(N2CCOCC2)S/C1=C\C=C/c1ccccc1 3.23%
COC(=O)c1ccc(OC(=O)c2cnccn2)cc1 0.63%
CN(C)c1nc(N)nc(CSc2ccccn2)n1 0.24%
CCCc1ccc(OCc2ccc(C(=O)N/N=C/c3cccc([N+](=O)[O-])c3)o2)c(OC)c1 0.9%
CCCCN(C(=O)COc1ccc(NC(C)=O)cc1)C1CCS(=O)(=O)C1 (centres undefined) -0.22%
CC1(C(=O)NS(=O)(=O)c2cccc(OC(F)F)c2)CCN1C(=O)C1CC1 (centres undefined) 0.29%
O=[N+]([O-])c1ccc(N=NNc2ccc([N+](=O)[O-])cc2)cc1 0.99%
CC(=O)N1C[C@@H](CO)[C@@H](N(C)C(=O)C(C)(C)C)C[C@H]1c1ccccc1Br 0.66%
O=C(NCc1ccccc1)[C@@H]1CCCN1C(=O)[C@H]1CCCN1C(=O)c1cccc(Cl)c1 -0.24%
O=C(O)c1ccc(NN=CC2=C(N3CCOCC3)/C(=C/c3ccccc3)CC2)cc1 2.43%
O=C1N/C(=N\N=C\c2ccco2)SC1Cc1ccc(F)cc1 (centres undefined) 2.66%
Cc1ccc(C(=O)N/C(=C\c2cn(C)c3ccccc23)C(=O)N2CCN(C)CC2)cc1 3.12%
Fc1ccccc1/C=N/Nc1cc(N2CCCCC2)ncn1 1.96%
O=S(=O)(c1cccs1)N1CCCc2nc(-c3ccc(Br)cc3)ccc21 0.56%
